Experimental data from PubChem BioAssay (NCATS).
Results filed as inconclusive are left out. The source made the active and inactive calls. The call rests on the fitted dose curve; in most records, active means well fitted curve in the direction sought with a large enough effect; inconclusive means small, poorly fitted or top-dose-only effect, or another doubt; inactive means no such curve, though single readings can be large; an effect the other way counts as inactive or inconclusive. *1 amine or outer side, *2 acyl side, *3 side chain or, on linkers, in order; H or OH if unused. Where a SMILES comes first, the peptide text is derived from it. [ ]: non-standard residue; d: D form. X5 = CC(CC(O[*:1])C(=O)[*:2])C(=O)O; NMeV = CN[CH](C(=O)O)C(C)C; NMeA = CN[CH](C)C(=O)O; βAla = NCCC(=O)O

Tests used:
[1] = P-glycoprotein substrates identified in KB-8-5-11 adenocarcinoma cell line, qHTS therapeutic library screen (AID 1346987); further: nearly all actives have a fitted effect of over 65% in size; further: potency means the concentration at half of the fitted maximal effect
How it was run: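 KB-8-5-11: colchicine-selected sub-line of KB-3-1 over-expressing P-gp; assay medium lacked colchicine. 72 h drug exposure at 37 degree C, CellTiter-Glo.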

[2] = target: Glutathione peroxidase 1 (Homo sapiens) (UniProt P07203); test: Primary qHTS Assay for Inhibitors of Recombinant Selenoprotein Glutathione Peroxidase 1 (GPX1) (AID 1845191); further: nearly all actives have a fitted effect of over 65% in size
Sequence of Glutathione peroxidase 1 (Homo sapiens) (P07203 whole entry, looked up): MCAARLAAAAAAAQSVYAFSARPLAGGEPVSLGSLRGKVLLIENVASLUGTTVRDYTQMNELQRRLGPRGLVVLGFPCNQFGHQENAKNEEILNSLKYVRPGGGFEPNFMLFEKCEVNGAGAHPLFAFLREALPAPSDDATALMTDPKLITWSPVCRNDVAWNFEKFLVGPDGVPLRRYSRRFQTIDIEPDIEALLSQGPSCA
How it was run: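 GR-coupled assay: compounds preincubated 30 min at room temperature with GPX1, then reaction started with CHP; final 10 nM GPX1, 1 mM GSH, 0.5 mM CHP, 0.5 mM NADPH, 100 nM GR, 0.01% BSA, pH 7.5 Tris buffer. NADPH fluorescence (340/450 nm) read at 0 and 15 min.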

[3] = target: Phospholipid hydroperoxide glutathione peroxidase GPX4 (Homo sapiens) (UniProt P36969); test: Primary qHTS Assay for Inhibitors of Recombinant Selenoprotein Glutathione Peroxidase 4 (GPX4) (AID 1845192); further: nearly all actives have a fitted effect of over 65% in size; further: potency means the concentration at half of the fitted maximal effect
Sequence of Phospholipid hydroperoxide glutathione peroxidase GPX4 (Homo sapiens) (P36969 whole entry, looked up): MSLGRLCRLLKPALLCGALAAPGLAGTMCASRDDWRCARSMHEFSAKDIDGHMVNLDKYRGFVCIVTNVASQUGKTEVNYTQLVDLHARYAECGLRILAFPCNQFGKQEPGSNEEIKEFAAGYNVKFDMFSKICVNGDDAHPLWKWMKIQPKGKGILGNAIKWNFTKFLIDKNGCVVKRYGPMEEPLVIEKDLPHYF
How it was run: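 GR-coupled assay: recombinant GPX4 preincubated 30 min with compound at room temperature; final 200 nM GPX4, 1 mM GSH, 0.5 mM cumene hydroperoxide, 0.5 mM NADPH, 100 nM GR, 0.01% BSA, pH 7.5 Tris. NADPH fluorescence (340/450 nm) read at 0 and 15 min.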

[4] = target: Luciferin 4-monooxygenase (Photinus pyralis) (UniProt P08659); test: Primary firefly luciferase (FLuc) qHTS assay for identification of artifact compounds. (AID 1845220); conditions: outcome: dose series up to 54.1 µM unless noted; further: nearly all actives have a fitted effect of over 60% in size
How it was run: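 Titrated compounds were incubated 15 min at RT, protected from light, with luciferin and ATP at 10 uM; reaction started with 10 nM FLuc, luminescence imaged at 5 min, and concentration-response fitted by Hill equation.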

[5] = system: Nanoluciferase (engineered Oplophorus gracilirostris luciferase); test: Primary Nanoluciferase (NLuc) qHTS assay for identification of artifact compounds. (AID 1845222);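 further: NLuc secreted into diluted conditioned medium of S16 cells; 0% = DMSO and -100% = no enzyme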
How it was run: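 qHTS format, against NLuc in S16 cell-conditioned medium. Nano-Glo substrate 1:100 was added after 15 min at room temperature. Luminescence was taken after a further 5 min.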

CRL-7250 = normal cell line; test: Cytotoxic Profiling of Annotated Libraries Using Quantitative High-Throughput Screening (AID 1296008); conditions: Five cell lines viability, CellTiter-Glo ATP luminescence, 48-72 h; max response: hits give low values; further: nearly all actives have a fitted effect of over 60% in size; further: potency means the concentration at half of the fitted maximal effect; on max response: on the % scale 0 is the no-effect control and ±100 the full control effect
How it was run: (§1)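 Cells exposed to compounds for 48 or 72 hr at 37 degrees Celsius. Viability read as ATP-coupled luminescence with CellTiter-Glo after 10 min at room temperature.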

NIH3T3 = test: as above; conditions: Five cell lines viability, CellTiter-Glo ATP luminescence, 48-72 h; max response: hits give low values
How it was run: as §1

C33A = test: Primary qHTS to identify gynecologic anti-cancer compounds using libraries of approved drugs and bioactive compounds (AID 1345084); conditions: Gynecologic cancer cell panel viability, ATPlite luminescence, 48 h; series mostly up to 57.5 µM; further: nearly all actives have a fitted effect of over 55% in size; further: potency means the concentration at half of the fitted maximal effect
How it was run: (§2)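 ATP-based viability (ATPlite), 1,000 cells/well, 16 h pre-incubation, 48 h compound at 37 C, 5% CO2, 15 min RT before read.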

CAOV3 = test: as above; conditions: Gynecologic cancer cell panel viability, ATPlite luminescence, 48 h; series mostly up to 57.5 µM
How it was run: as §2

HeLa = test: as above; conditions: Gynecologic cancer cell panel viability, ATPlite luminescence, 48 h; series mostly up to 57.5 µM
How it was run: as §2

Hek293T = test: as above; conditions: Gynecologic cancer cell panel viability, ATPlite luminescence, 48 h, control line for the selectivity index; series mostly up to 57.5 µM
How it was run: as §2

OV90 = test: as above; conditions: Gynecologic cancer cell panel viability, ATPlite luminescence, 48 h; series mostly up to 57.5 µM
How it was run: as §2

PA-1 = test: as above; conditions: Gynecologic cancer cell panel viability, ATPlite luminescence, 48 h; series mostly up to 57.5 µM
How it was run: as §2

Tov-21-G = test: as above; conditions: Gynecologic cancer cell panel viability, ATPlite luminescence, 48 h; series mostly up to 57.5 µM
How it was run: as §2

Tov112D = test: as above; conditions: Gynecologic cancer cell panel viability, ATPlite luminescence, 48 h; series mostly up to 57.5 µM
How it was run: as §2

[6] = target: Calcium and integrin-binding protein 1 (Homo sapiens) (UniProt Q99828); test: Primary qHTS for Identification of Calcium Integrin Binding Protein 1 (CIB1) Competitor (AID 1508620);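 further: GST tagged CIB1 binding a fluorescein labelled alphaIIb integrin peptide tracer; top concentration of the series differs between compounds; on the % scale 0 is the no-effect control and ±100 the full control effect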
Sequence of Calcium and integrin-binding protein 1 (Homo sapiens) (Q99828 whole entry, looked up): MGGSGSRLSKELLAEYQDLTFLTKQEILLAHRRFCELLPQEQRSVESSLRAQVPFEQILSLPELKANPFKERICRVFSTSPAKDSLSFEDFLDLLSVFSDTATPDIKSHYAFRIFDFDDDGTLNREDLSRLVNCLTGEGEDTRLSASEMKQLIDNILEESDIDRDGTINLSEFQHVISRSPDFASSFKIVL
How it was run: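 Fluorescence polarization competition: GST-tagged CIB1 (1 uM final) preincubated with compound 15 min at room temperature, then FITC-labelled alphaIIb peptide (100 nM final) added. After 15 min at room temperature, polarization read at Ex 480/Em 540.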

CASKI = test: Primary qHTS to identify gynecologic anti-cancer compounds using libraries of approved drugs and bioactive compounds (AID 1345084); conditions: Gynecologic cancer cell panel viability, ATPlite luminescence, 48 h; series mostly up to 57.5 µM; further: nearly all actives have a fitted effect of over 55% in size; further: potency means the concentration at half of the fitted maximal effect
How it was run: as §2

Es-2 = test: as above; conditions: Gynecologic cancer cell panel viability, ATPlite luminescence, 48 h; series mostly up to 57.5 µM
How it was run: as §2

JEG-3 = test: as above; conditions: Gynecologic cancer cell panel viability, ATPlite luminescence, 48 h; series mostly up to 57.5 µM
How it was run: as §2

[7] = system: Zika virus NS2B-NS3 protease (linked construct); test: Primary screen NINDS Rhodamine qHTS for Zika virus inhibitors (AID 1347160); further: nearly all actives have a fitted effect of over 55% in size
How it was run: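 Purified NS2B-NS3 protease with the NS2B hydrophilic domain joined by a flexible linker (25 nM) in 10 mM Tris-HCl pH 8.0, 0.01% Tween 20, preincubated 15 min at RT with compound; Rhodamine110 peptide substrate 1.5 µM; fluorescence change over 15 min; 4-parameter Hill fit.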

C=C(C)C(=O)O[C@H]1[C@@H]2[C@H](C)C(=O)O[C@@H]2C[C@@H](C)[C@@H]2C=CC(=O)[C@]21C
active: Potency [1] 3.6 µM | Potency (CRL-7250) 2.86 µM | Potency (NIH3T3) 8.05 µM | Potency (C33A) 12.6 µM | Potency (CAOV3) 10 µM | Potency (Hek293T) 5.62 µM | Potency (OV90) 3.55 µM | Potency (PA-1) 3.16 µM | Potency (Tov-21-G) 8.91 µM | Potency (Tov112D) 8.91 µM
inactive: Potency [2] | Potency [3] | outcome [4] | Potency [5] | Potency (HeLa)

CN1C(=O)[C@]23CC4C(C)(C)[C@@]5(C[C@@]41CN2CC[C@@]3(C)O)C(=O)Nc1c5ccc2c1OC=CC(C)(C)O2 (some centres undefined)
inactive: Potency [1] | Potency [6] | Potency [2] | Potency [3] | Potency [5] | max response (CRL-7250) -5.32% | max response (NIH3T3) -0.852% | Potency (C33A) | Potency (CAOV3) | Potency (CASKI) | Potency (Es-2) | Potency (HeLa) | Potency (Hek293T) | Potency (JEG-3) | Potency (OV90) | Potency (PA-1) | Potency (Tov-21-G) | Potency (Tov112D)

C[C@]12CC[C@@H](O[C@@H]3O[C@H](CO)[C@@H](O)[C@H](O)[C@H]3O)C[C@@]1(O)CCC1C2CC[C@]2(C)[C@@H](C3=CC(=O)OC3)CC[C@]12O (some centres undefined)
inactive: Potency [7] | Potency [6] | Potency [2] | Potency [3] | outcome [4] | Potency [5] | outcome (NIH3T3)
active: Potency [1] 0.159 µM | Potency (CRL-7250) 0.126 µM | Potency (C33A) 0.199 µM | Potency (CAOV3) 0.501 µM | Potency (Es-2) 0.355 µM | Potency (HeLa) 0.398 µM | Potency (Hek293T) 0.199 µM | Potency (OV90) 1.12 µM | Potency (PA-1) 0.355 µM | Potency (Tov-21-G) 0.178 µM | Potency (Tov112D) 0.112 µM

COc1ccc2[nH]c(-c3ccccc3)c(CCN(C)C)c2c1
active: Potency [3] 16.1 µM
inactive: Potency [1] | Potency [7] | Potency [6] | Potency [2] | outcome [4] | Potency [5] | outcome (CRL-7250) | max response (NIH3T3) -23.1% | Potency (C33A) | Potency (CAOV3) | Potency (CASKI) | Potency (Es-2) | Potency (HeLa) | Potency (Hek293T) | Potency (JEG-3) | Potency (OV90) | Potency (PA-1) | Potency (Tov-21-G) | Potency (Tov112D)

Clc1ccc([C@]23CNC[C@H]2C3)cc1Cl
inactive: Potency [1] | Potency [7] | Potency [6] | Potency [2] | Potency [3] | outcome [4] | Potency [5] | max response (CRL-7250) -9.42% | max response (NIH3T3) 1.31% | Potency (C33A) | Potency (CAOV3) | Potency (CASKI) | Potency (Es-2) | Potency (HeLa) | Potency (Hek293T) | Potency (JEG-3) | Potency (OV90) | Potency (PA-1) | Potency (Tov-21-G) | Potency (Tov112D)

CCC(C)C1NC(=O)C2CCCN2C(=O)C(CC(C)C(=O)O)OC(=O)CCNC(=O)C(C)N(C)C(=O)C(C(C)C)N(C)C1=O (centres undefined) (cyclo([X5]PI[NMeV][NMeA][βAla]); configuration not given here)
inactive: Potency [1] | Potency [7] | Potency [2] | Potency [3] | outcome [4] | Potency [5] | max response (CRL-7250) -24.2% | max response (NIH3T3) 3.88% | Potency (C33A) | Potency (CAOV3) | Potency (CASKI) | Potency (Es-2) | Potency (HeLa) | Potency (Hek293T) | Potency (JEG-3) | Potency (OV90) | Potency (PA-1) | Potency (Tov-21-G) | Potency (Tov112D)

O=C(N[C@H]1CN2CCC1CC2)c1cc2cccc(Cl)c2s1
inactive: Potency [6] | Potency [2] | Potency [3] | outcome [4] | Potency [5] | max response (CRL-7250) -12.3% | Potency (C33A) | Potency (CASKI) | Potency (Es-2) | Potency (HeLa) | Potency (Hek293T) | Potency (JEG-3) | Potency (OV90) | Potency (PA-1) | Potency (Tov-21-G) | Potency (Tov112D)

C=C1C(=O)O[C@@H]2[C@H]3C(=C)[C@@H](O)C[C@H]3C(=C)C[C@@H](O)[C@@H]12
inactive: Potency [1] | Potency [6] | Potency [2] | Potency [3] | outcome [4] | Potency [5] | max response (CRL-7250) -8.41% | Potency (C33A) | Potency (CAOV3) | Potency (CASKI) | Potency (Es-2) | Potency (HeLa) | Potency (Hek293T) | Potency (JEG-3) | Potency (OV90) | Potency (PA-1) | Potency (Tov112D)

C=C[C@H]1CN2CCC1C[C@H]2[C@H](O)c1ccnc2ccccc12 (some centres undefined)
inactive: Potency [1] | Potency [7] | Potency [6] | Potency [3] | outcome [4] | Potency [5] | max response (CRL-7250) -4.97% | max response (NIH3T3) -5.71% | Potency (C33A) | Potency (CAOV3) | Potency (CASKI) | Potency (Es-2) | Potency (HeLa) | Potency (Hek293T) | Potency (JEG-3) | Potency (OV90) | Potency (PA-1) | Potency (Tov-21-G) | Potency (Tov112D)

CCC1CN2CCc3cc(OC)c(OC)cc3C2CC1CC1=NCCc2cc(O)c(OC)cc21 (centres undefined)
inactive: Potency [1] | Potency [7] | Potency [6] | Potency [2] | Potency [3] | outcome [4] | Potency [5] | max response (CRL-7250) -0.358% | Potency (C33A) | Potency (CAOV3) | Potency (CASKI) | Potency (Es-2) | Potency (HeLa) | Potency (Hek293T) | Potency (JEG-3) | Potency (OV90) | Potency (PA-1) | Potency (Tov-21-G) | Potency (Tov112D)

CCCCCn1cc(C(=O)c2cccc3ccccc23)c2ccccc21
active: Potency (CRL-7250) 18.4 µM
inactive: Potency [1] | Potency [7] | Potency [6] | Potency [2] | Potency [3] | Potency [5] | max response (NIH3T3) 4.48% | Potency (C33A) | Potency (CAOV3) | Potency (CASKI) | Potency (Es-2) | Potency (HeLa) | Potency (Hek293T) | Potency (JEG-3) | Potency (OV90) | Potency (PA-1) | Potency (Tov-21-G) | Potency (Tov112D)

CC12Cc3cn[nH]c3C=C1CCC1C2CCC2(C)C1CCC2(C)O (centres undefined)
inactive: Potency [7] | Potency [6] | Potency [2] | Potency [3] | outcome [4] | Potency [5] | outcome (CRL-7250) | max response (NIH3T3) -0.979% | Potency (C33A) | Potency (CAOV3) | Potency (CASKI) | Potency (Es-2) | Potency (HeLa) | Potency (Hek293T) | Potency (JEG-3) | Potency (OV90) | Potency (PA-1) | Potency (Tov-21-G) | Potency (Tov112D)
